Source: PubChem BioAssay AID720621 (The Scripps Research Institute Molecular Screening Center, 2013)
The list shows a part of the results. A number with no mark means an inactive call.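 The calls were made as follows: active = inhibition above the mean of test compounds lying between the control limits plus 3 SD of those (cut at about 14% in these data); inactive = the rest.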

Molecular target: Fibrinogen beta chain (Homo sapiens) (UniProt P02675)
Assay: DD(E) binders in alternate-peptide displacement assay, confirmation, counter-screen for fibrin DD(E)-Tn6 binding project, biochemical, fluorescence polarization, human fibrin (AID 720621);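 also: 0% = median of compound wells and 100% = wells with Aha-Tn7 blocking peptide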
Conditions: TRITC-Tn6 fluorescence polarization displacement, at 8.3 µM, stronger effect = higher value

Sequence of Fibrinogen beta chain (Homo sapiens) (P02675 whole entry, looked up): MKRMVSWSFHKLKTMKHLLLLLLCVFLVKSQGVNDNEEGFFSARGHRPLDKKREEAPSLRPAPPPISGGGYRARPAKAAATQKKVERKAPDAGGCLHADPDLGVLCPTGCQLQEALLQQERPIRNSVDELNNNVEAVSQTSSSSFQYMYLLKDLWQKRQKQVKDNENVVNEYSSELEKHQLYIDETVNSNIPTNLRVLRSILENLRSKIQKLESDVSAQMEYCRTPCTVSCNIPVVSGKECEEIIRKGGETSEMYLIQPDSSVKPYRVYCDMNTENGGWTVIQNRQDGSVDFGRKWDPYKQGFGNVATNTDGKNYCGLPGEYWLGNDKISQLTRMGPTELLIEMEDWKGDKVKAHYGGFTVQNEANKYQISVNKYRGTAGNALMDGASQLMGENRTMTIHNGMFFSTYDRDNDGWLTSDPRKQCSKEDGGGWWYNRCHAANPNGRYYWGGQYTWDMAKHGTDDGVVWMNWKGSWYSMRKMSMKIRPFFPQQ

SMILES	inhibition
Cc1cc(N2CCNC[C@@H]2C)ccc1N1CC[C@H](O)C1	2.02%
COc1ccc2c(c1O)-c1cccc3c1[C@@H](C2)N(C)CC3	-6.45%
